# PubChem BioAssay (Tox21)
# “And” between values parts separate entries of the source, which are not always exact repeats. Identical values can stand only once. Results filed as inconclusive are left out. A call without a number means that no potency is given here. More than one record can exist for a structure, and the calls need not agree. The source made the active and inactive calls. Unless noted, calls follow the shape of the dose curve; as a rule, active = well fitted curve in the direction sought with a large enough effect in the repeat runs; inconclusive = weak or mixed curves; inactive = no such curve, though single readings can be large; an effect the other way counts as inactive or inconclusive.
# How the values were obtained:
# [1] = qHTS assay to identify small molecule antagonists of the thyroid receptor (TR) signaling pathway - cell viability counter screen (AID 743064); also: nearly all actives have a fitted effect of over 50% in size; also: potency is read from the fitted curve at half-maximal effect
# Procedure, shortened: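 Counter screen for cytotoxicity: compound plus T3 (1 nM final) on GH3.TRE-Luc cells, 23.5 h at 37 °C, then fluorescence viability readout with CellTiter-Fluor.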
# [2] = qHTS assay to identify small molecule antagonists of the thyroid receptor (TR) signaling pathway (AID 743065); also: nearly all actives have a fitted effect of over 55% in size; also: potency is read from the fitted curve at half-maximal effect
# Procedure, shortened: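 GH3.TRE-Luc rat pituitary cells (two TREs driving luciferase) were dosed with compound, then stimulated with 1 nM T3 (final) for 23.5 h at 37 C. ONE-Glo luminescence was the read-out, with CellTiter-Fluor fluorescence as the cytotoxicity counter-screen.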
# [3] = tested on: thyroid hormone receptor (rat, GH3 cells); experiment: qHTS assay to identify small molecule agonists of the thyroid receptor (TR) signaling pathway (AID 743066; calls by dose curve)
# [4] = target: Estrogen receptor (Homo sapiens) (UniProt P03372); experiment: qHTS assay to identify small molecule antagonists of the estrogen receptor alpha (ER-alpha) signaling pathway (AID 743069; active = well fitted curve in the direction sought with a large enough effect in the signal ratio in the repeat runs, not every such curve was filed as active; the % refers to the signal ratio)
# Estrogen receptor (Homo sapiens), sequence (P03372 whole entry, looked up): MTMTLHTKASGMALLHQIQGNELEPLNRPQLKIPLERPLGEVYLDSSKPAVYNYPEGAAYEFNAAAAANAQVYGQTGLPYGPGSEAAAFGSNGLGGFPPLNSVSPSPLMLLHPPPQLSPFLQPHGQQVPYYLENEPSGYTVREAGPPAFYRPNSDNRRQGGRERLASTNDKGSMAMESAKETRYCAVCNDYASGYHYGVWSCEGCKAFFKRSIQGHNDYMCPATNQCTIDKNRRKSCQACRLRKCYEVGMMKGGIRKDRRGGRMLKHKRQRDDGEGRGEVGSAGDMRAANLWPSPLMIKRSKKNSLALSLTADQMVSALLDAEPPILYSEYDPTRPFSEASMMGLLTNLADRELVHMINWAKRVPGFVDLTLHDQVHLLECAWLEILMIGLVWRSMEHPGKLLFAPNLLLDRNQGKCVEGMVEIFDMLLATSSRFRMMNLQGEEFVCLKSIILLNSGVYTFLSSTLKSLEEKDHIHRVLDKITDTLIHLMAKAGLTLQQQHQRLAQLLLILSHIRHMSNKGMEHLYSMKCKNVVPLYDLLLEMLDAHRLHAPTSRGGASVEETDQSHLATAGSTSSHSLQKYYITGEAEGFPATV
# Procedure, shortened: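 In this cell-based reporter format, GripTite HEK293 cells harbouring ER-alpha-UAS-bla were grown overnight with 2% charcoal-stripped FBS, dosed with DMSO-dissolved compounds, then challenged with 17beta-estradiol. After 18 hr at 37C, beta-lactamase activity was detected by FRET fluorescence.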
# [5] = qHTS assay to identify small molecule antagonists of the estrogen receptor alpha (ER-alpha) signaling pathway - cell viability counter screen (AID 743074; calls by dose curve; also: nearly all actives have a fitted effect of over 45% in size; also: potency is read from the fitted curve at half-maximal effect)
# [6] = target: Estrogen receptor (Homo sapiens) (UniProt P03372); experiment: qHTS assay to identify small molecule agonists of the estrogen receptor alpha (ER-alpha) signaling pathway (AID 743075; calls by dose curve)
# [7] = target: Estrogen receptor (Homo sapiens) (UniProt P03372); experiment: qHTS assay to identify small molecule agonists of the estrogen receptor alpha (ER-alpha) signaling pathway using the BG1 cell line (AID 743079); also: nearly all actives have a fitted effect of over 20% in size; also: potency is read from the fitted curve at half-maximal effect
# [8] = qHTS assay to identify small molecule antagonists of the estrogen receptor alpha (ER-alpha) signaling pathway using the BG1 cell line (AID 743080; calls by dose curve;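 also: BG1 cells stimulated with 17beta-estradiol alongside compound; series mostly up to about 70 µM; nearly all actives have a fitted effect of over 25% in size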)
# Procedure, shortened: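 Readout is ONE-Glo luminescence, taken 30 min at room temperature after reagent addition, preceded by a CellTiter-Fluor viability read; BG1-Luc-4E2 cells had received compound and 17beta-estradiol for 21.5 h at 37 C.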
# [9] = qHTS assay to identify small molecule antagonists of the estrogen receptor alpha (ER-alpha) signaling pathway using the BG1 cell line - cell viability counter screen (AID 743081);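 also: compound given together with 17beta-estradiol as the ER stimulus; series mostly up to about 70 µM; nearly all actives have a fitted effect of over 45% in size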
# [10] = target: Aromatase (Homo sapiens) (UniProt P11511); experiment: qHTS assay to identify aromatase inhibitors (AID 743083); also: nearly all actives have a fitted effect of over 55% in size; also: potency is read from the fitted curve at half-maximal effect
# Aromatase (Homo sapiens), sequence (P11511 whole entry, looked up): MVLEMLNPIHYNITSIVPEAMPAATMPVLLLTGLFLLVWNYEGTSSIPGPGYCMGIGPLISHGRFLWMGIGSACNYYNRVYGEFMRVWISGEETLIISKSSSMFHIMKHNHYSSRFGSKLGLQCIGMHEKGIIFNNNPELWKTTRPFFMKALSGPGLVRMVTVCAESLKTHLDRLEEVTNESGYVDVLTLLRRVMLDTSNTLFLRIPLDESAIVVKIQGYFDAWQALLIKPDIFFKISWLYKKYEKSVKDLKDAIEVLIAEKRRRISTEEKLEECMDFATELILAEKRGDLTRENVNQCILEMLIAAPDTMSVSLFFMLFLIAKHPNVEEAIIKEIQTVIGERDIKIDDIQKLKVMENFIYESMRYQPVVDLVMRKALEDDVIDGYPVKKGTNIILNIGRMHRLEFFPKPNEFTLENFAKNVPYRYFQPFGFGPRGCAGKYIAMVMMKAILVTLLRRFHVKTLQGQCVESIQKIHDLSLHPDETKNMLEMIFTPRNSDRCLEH
# [11] = qHTS assay to identify aromatase inhibitors - cell viability counter screen (AID 743084);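 also: cells stimulated with testosterone during compound exposure; nearly all actives have a fitted effect of over 55% in size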; also: potency is read from the fitted curve at half-maximal effect
# [12] = target: Aryl hydrocarbon receptor (Homo sapiens) (UniProt P35869); experiment: qHTS assay to identify small molecule that activate the aryl hydrocarbon receptor (AhR) signaling pathway (AID 743085); also: nearly all actives have a fitted effect of over 15% in size; also: potency is read from the fitted curve at half-maximal effect;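 as to activation: HG2L7.5c1 human HepG2 liver cells with stably integrated DRE-driven firefly reporter; series mostly up to about 70 µM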
# Aryl hydrocarbon receptor (Homo sapiens), sequence (P35869 whole entry, looked up): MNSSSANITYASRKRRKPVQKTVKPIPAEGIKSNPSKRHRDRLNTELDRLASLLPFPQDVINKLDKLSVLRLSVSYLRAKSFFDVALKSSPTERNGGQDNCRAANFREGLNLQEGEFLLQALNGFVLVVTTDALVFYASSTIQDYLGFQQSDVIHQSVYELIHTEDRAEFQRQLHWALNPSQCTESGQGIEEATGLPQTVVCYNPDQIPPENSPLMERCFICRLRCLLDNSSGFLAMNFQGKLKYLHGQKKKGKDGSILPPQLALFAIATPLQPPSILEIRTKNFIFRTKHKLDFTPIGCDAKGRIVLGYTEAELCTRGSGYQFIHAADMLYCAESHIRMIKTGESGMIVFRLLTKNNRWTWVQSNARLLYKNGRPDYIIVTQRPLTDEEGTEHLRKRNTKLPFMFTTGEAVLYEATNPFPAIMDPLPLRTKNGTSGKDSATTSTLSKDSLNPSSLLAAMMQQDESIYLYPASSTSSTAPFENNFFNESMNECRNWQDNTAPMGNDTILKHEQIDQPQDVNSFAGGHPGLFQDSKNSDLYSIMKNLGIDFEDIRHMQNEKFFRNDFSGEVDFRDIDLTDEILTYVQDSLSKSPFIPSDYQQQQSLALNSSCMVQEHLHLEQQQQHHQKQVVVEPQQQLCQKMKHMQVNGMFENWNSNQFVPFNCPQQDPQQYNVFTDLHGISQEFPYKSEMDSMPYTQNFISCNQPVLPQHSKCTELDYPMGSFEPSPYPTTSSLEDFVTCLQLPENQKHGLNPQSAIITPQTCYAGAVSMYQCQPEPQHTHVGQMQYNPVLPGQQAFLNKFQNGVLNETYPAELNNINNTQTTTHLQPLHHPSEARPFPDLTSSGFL
# Procedure, shortened: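 Measured in HG2L7.5c1 cells: CellTiter-Fluor signal (30 min incubation, 37C) for viability, then luciferase luminescence (30 min, room temperature). Compound contact time was 24 h at 37C, following a 5 h pre-incubation.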
# [13] = qHTS assay to identify small molecule that activate the aryl hydrocarbon receptor (AhR) signaling pathway - cell viability counter screen (AID 743086);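 also: HepG2 liver cells carrying the AhR DRE luciferase reporter; series mostly up to about 70 µM; nearly all actives have a fitted effect of over 45% in size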
# Procedure, shortened: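 HepG2-AhR-luc (HG2L7.5c1) cells, 4000/well, treated 24 h at 37 C with compound; viability measured as CellTiter-Fluor fluorescence after 30 min in the same wells as the luciferase read.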
# [14] = qHTS assay to identify small molecule antagonists of the peroxisome proliferator-activated receptor gamma (PPARg) signaling pathway - cell viability counter screen (AID 743194); also: nearly all actives have a fitted effect of over 55% in size
# Procedure, shortened: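 Cytotoxicity counter screen in PPARg-bla HEK293H cells, same wells as reporter assay. Compounds plus 50 nM rosiglitazone (final) for 17 h at 37 C, then viability read by CellTiter-Glo luminescence.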
# [15] = qHTS assay for small molecule agonists of the antioxidant response element (ARE) signaling pathway (AID 743202; active = well fitted activation curve with a large enough effect in the signal ratio in the repeat runs, not every such curve was filed as active; the % refers to the signal ratio; also: potency is read from the fitted curve at half-maximal effect)
# Procedure, shortened: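 HepG2 ARE-bla cells; 16 h treatment at 37 C; FRET-based beta-lactamase fluorescence read after 2 h substrate incubation at room temperature.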
# [16] = qHTS assay for small molecule agonists of the antioxidant response element (ARE) signaling pathway - cell viability counter screen (AID 743203; calls by dose curve; also: nearly all actives have a fitted effect of over 55% in size)
# Procedure, shortened: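 Cytotoxicity was tested in parallel with the ARE reporter screen. ARE-bla HepG2 cells were exposed to compounds for 16 hrs, and viability was taken from CellTiter-Glo luminescence.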
# [17] = qHTS assay for small molecule activators of the heat shock response signaling pathway - cell viability counter screen (AID 743209); also: nearly all actives have a fitted effect of over 50% in size
# Procedure, shortened: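 Cytotoxicity counter screen run in parallel with the HSE beta-lactamase reporter, using the same wells. HeLa HSE-bla cells received compound for 5 h at 37 C; ATP-based CellTiter-Glo luminescence was measured after 30 min at room temperature.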
# [18] = qHTS assay for small molecule activators of the heat shock response signaling pathway (AID 743210; active = well fitted activation curve with a large enough effect in the signal ratio in the repeat runs, with a control signal flat, not every such curve was filed as active; the % refers to the signal ratio;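 also: HeLa cells with beta-lactamase reporter driven by heat shock elements; series mostly up to about 63 µM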)
# Procedure, shortened: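 Following overnight attachment, HSE-bla HeLa cells received test compounds for 5 h at 37 C; beta-lactamase activity was then detected via FRET substrate fluorescence.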
# [19] = target: Peroxisome proliferator-activated receptor gamma (Homo sapiens) (UniProt P37231); experiment: qHTS assay to identify small molecule agonists of the peroxisome proliferator-activated receptor gamma (PPARg) signaling pathway (AID 743094; active = well fitted activation curve with a large enough effect in the signal ratio in the repeat runs, not every such curve was filed as active; the % refers to the signal ratio; also: potency is read from the fitted curve at half-maximal effect)
# Peroxisome proliferator-activated receptor gamma (Homo sapiens), sequence (P37231 whole entry, looked up): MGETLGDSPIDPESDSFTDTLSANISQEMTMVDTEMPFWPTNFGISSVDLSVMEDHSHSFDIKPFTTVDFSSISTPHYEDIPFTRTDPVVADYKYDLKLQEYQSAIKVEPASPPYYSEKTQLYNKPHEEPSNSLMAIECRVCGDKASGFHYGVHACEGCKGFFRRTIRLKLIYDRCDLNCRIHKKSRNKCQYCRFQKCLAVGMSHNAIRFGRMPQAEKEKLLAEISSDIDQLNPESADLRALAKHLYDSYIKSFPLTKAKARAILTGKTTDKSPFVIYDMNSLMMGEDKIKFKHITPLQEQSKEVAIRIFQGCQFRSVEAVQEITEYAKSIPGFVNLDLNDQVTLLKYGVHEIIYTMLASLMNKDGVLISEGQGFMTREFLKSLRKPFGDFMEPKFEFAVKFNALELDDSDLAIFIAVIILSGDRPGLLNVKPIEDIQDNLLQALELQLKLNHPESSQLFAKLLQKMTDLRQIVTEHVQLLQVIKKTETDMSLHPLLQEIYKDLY
# Procedure, shortened: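 Cells from the PPARg UAS-bla HEK293H line are plated and incubated 5 h at 37C. Compounds in DMSO are pinned in and left 17 h at 37C. LiveBLAzer B/G substrate is then added for 1 h at room temperature before fluorescence is measured.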
# [20] = target: Peroxisome proliferator-activated receptor gamma (Homo sapiens) (UniProt P37231); experiment: qHTS assay to identify small molecule antagonists of the peroxisome proliferator-activated receptor gamma (PPARg) signaling pathway (AID 743191; calls by dose curve; also: series mostly up to about 63 µM; nearly all actives have a fitted effect of over 30% in size)
# Procedure, shortened: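 GeneBLAzer PPARg UAS-bla HEK293H cells, 5 h post-plating, exposed to compounds 17 h at 37C. LiveBLAzer B/G FRET substrate added for 1 h at room temperature; beta-lactamase reporter read by fluorescence intensity.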
SMILES,Potency [1],Potency [2],Potency [3],Potency [4],Potency [5],Potency [6],Potency [7],Potency [8],Potency [9],Potency [10],Potency [11],Potency [12],Potency [13],Potency [14],Potency [15],Potency [16],Potency [17],Potency [18],Potency [19],Potency [20]
C[C@]12CCC(=O)C=C1CC[C@@H]1[C@@H]2C(=O)C[C@@]2(C)[C@H]1CC[C@]2(O)C(=O)CO,inactive,inactive,inactive,inactive,inactive,inactive,inactive,inactive,inactive,inactive,inactive,inactive,inactive,inactive,inactive,inactive,inactive,inactive,–,–
Cc1ccc2c(n1)Oc1ccc(C(C)C(=O)OCC(=O)N(C)C)cc1C2 (stereo not drawn),inactive,inactive,inactive,inactive,inactive,inactive,inactive,–,inactive,inactive,inactive,11.9 µM (active),inactive,inactive,inactive,inactive,inactive,inactive,inactive,inactive
COC(C)COC(C)COC(C)CO (stereo not drawn),inactive,inactive,inactive,inactive,inactive,inactive,inactive,inactive,inactive,inactive,inactive,inactive,–,inactive,inactive,inactive,inactive,inactive,inactive,inactive
CC(C)OC=O,inactive,inactive,inactive,inactive,inactive,inactive,inactive,inactive,inactive,inactive,inactive,inactive,inactive,inactive,inactive,inactive,inactive,inactive,inactive,inactive
COC(=O)CCC(=O)OC,inactive,inactive,inactive,inactive,inactive,inactive,inactive,inactive,inactive,inactive,inactive,–,inactive,inactive,inactive,–,inactive,–,inactive,inactive
c1ccc2c(c1)c1cccc3ccc4cccc2c4c31,inactive,inactive,inactive,inactive,3.07 µM (active) and inactive,inactive,inactive,inactive,inactive,inactive,inactive,inactive,inactive,inactive,60.7 µM (active),inactive,inactive,inactive,–,–
c1ccc2c(c1)Oc1ccccc1S2,inactive,inactive,inactive,inactive,inactive,inactive,inactive and 61.1 µM (active),inactive,inactive,inactive,inactive,–,inactive,–,inactive,inactive,inactive,inactive,–,–
Nc1ccc(Cl)cc1Cl,inactive,inactive,inactive,inactive,inactive,inactive,inactive,inactive,inactive,inactive,inactive,inactive,inactive,–,inactive,inactive,inactive,inactive,inactive,inactive
c1cc(-c2ccncc2)ccn1,inactive,inactive,inactive,inactive,inactive,inactive,inactive,–,inactive,inactive,inactive,inactive,inactive,inactive,–,inactive,inactive,inactive,inactive,inactive
Cc1c(C(N)=O)cc([N+](=O)[O-])cc1[N+](=O)[O-],inactive,inactive,inactive,inactive,inactive,inactive,inactive,inactive,inactive,inactive,inactive,inactive,–,inactive,inactive,inactive,inactive,–,–,–
CC(C)=CCCC(C)CCO (stereo not drawn),inactive,inactive,inactive,inactive,inactive,inactive,inactive,inactive,inactive,inactive,inactive,inactive,inactive,inactive,inactive,inactive,inactive,inactive,inactive,–
CC1=CCC(C(C)(C)O)CC1 (stereo not drawn),inactive,inactive,inactive,inactive,inactive,inactive,inactive,inactive,inactive,inactive,inactive,inactive,inactive,inactive,inactive,inactive,inactive,inactive,inactive,inactive
CCCCC(CC)COC(=O)c1ccc(N(C)C)cc1 (stereo not drawn),inactive,inactive,inactive,inactive,inactive,inactive,inactive,inactive,inactive,inactive,inactive,inactive and 27.3 µM (active),inactive,inactive,inactive,inactive,inactive,inactive,inactive,inactive
O=C(OCc1ccccc1)c1ccccc1O,inactive,inactive,inactive,inactive,inactive,inactive,24.3 µM (active),inactive,inactive,inactive,inactive,inactive,inactive,–,inactive,–,inactive,inactive,–,–
c1ccncc1,inactive,inactive,inactive,inactive,inactive,inactive,inactive,inactive,inactive,inactive,inactive,inactive,–,inactive,inactive,–,inactive,inactive,inactive,–
Cc1ccc(C)c(O)c1C,inactive,inactive,inactive,inactive,inactive,inactive,inactive,inactive,inactive,inactive,inactive,inactive,inactive,inactive,inactive,inactive,inactive,inactive,inactive,inactive
Cc1cccc(C(=O)O)c1,inactive,inactive,inactive,inactive,inactive,inactive,inactive,inactive,inactive,inactive,inactive,inactive,inactive,inactive,inactive,inactive,inactive,inactive,inactive,inactive
CC(=O)CC/C=C(\C)CCC=C(C)C,inactive,inactive,inactive,inactive,inactive,inactive,inactive,inactive,inactive,inactive,inactive,inactive,inactive,inactive,inactive,inactive,inactive,inactive,inactive,inactive
C=CC(C)(CCC=C(C)C)OC(C)=O (stereo not drawn),inactive,inactive,inactive,inactive,inactive,inactive,inactive,inactive,inactive,inactive,inactive,inactive,–,–,inactive,inactive,inactive,inactive,inactive,inactive
CC(C(=O)O)c1cccc(C(=O)c2ccccc2)c1 (stereo not drawn),inactive,inactive,inactive,inactive,inactive,inactive,inactive,inactive,inactive,inactive,inactive,inactive,inactive,inactive,inactive,inactive,inactive,inactive,inactive,inactive
CN1C(C(=O)Nc2ccccn2)=C(O)c2ccccc2S1(=O)=O,inactive,inactive,inactive,inactive,inactive,inactive,inactive,inactive,inactive,inactive,inactive,inactive and 24.6 µM (active),inactive,–,inactive,–,inactive,inactive,inactive,inactive
CC1=CC2C3CC(C=C3C)C2C1 (stereo not drawn),inactive,inactive,inactive,inactive,inactive,inactive,inactive,inactive,inactive,inactive,inactive,inactive,inactive,–,inactive and 27.3 µM (active),inactive,inactive,inactive,inactive,inactive
OC(CCl)CCl,inactive,inactive,inactive,inactive,inactive,inactive,inactive,inactive,inactive,inactive,inactive,inactive,inactive,inactive,inactive,–,inactive,inactive,inactive,inactive
c1ccc2sc(SSN3CCOCC3)nc2c1,15.3 µM (active) and 24.3 µM (active),13.7 µM (active) and 15.4 µM (active),inactive,inactive,inactive,inactive,inactive,inactive,inactive,5.44 µM (active),6.84 µM (active),30.6 µM (active),inactive,inactive,–,–,inactive,–,5.48 µM (active),–
CC(C)OB(OC(C)C)OC(C)C,inactive,inactive,inactive,inactive,inactive,inactive,inactive,inactive,inactive,inactive,inactive,inactive,–,inactive,inactive,–,inactive,inactive,inactive,inactive
OC1CCCCCCCCCCC1,inactive,inactive,inactive,inactive,inactive,inactive,inactive,inactive,inactive,inactive,inactive,inactive,inactive,inactive,inactive,inactive,inactive,inactive,inactive,inactive
CCCCNS(=O)(=O)c1ccccc1,inactive,inactive,inactive,inactive,inactive,inactive,inactive,inactive,inactive,inactive,inactive,inactive,inactive,–,inactive,–,inactive,inactive,inactive,inactive
O=S(=O)(O)c1ccc(O)cc1,inactive,inactive,inactive,inactive,inactive,inactive,inactive,inactive,inactive,inactive,inactive,inactive,inactive,inactive,inactive,inactive,inactive,inactive,inactive,inactive
